Measurements published in PubChem BioAssay.
The source made the active and inactive calls.

Key:
[1] = compound effects on lung adenocarcinoma cell viability – A549, calcein-AM fluorescence, 48 h, basal, profiling panel (AID 1162); conditions: higher = more signal
[2] = compound effects on differentiated 3T3-L1 adipocyte viability – cell-based, 3T3-L1 adipocytes, calcein-AM fluorescence, 48 h, basal, profiling panel (AID 1163); conditions: 3T3-L1 adipocytes viability, higher = more signal
[3] = compound effects on hepatocellular carcinoma cell viability – HepG2, calcein-AM fluorescence, 48 h, basal, profiling panel (AID 1164); conditions: higher = more signal
[4] = compound effects on multiple myeloma cell viability – MM1S, calcein-AM fluorescence, 48 h, basal, profiling panel (AID 1165); conditions: higher = more signal
[5] = calcein-AM signal in unstimulated myeloma cells – cell-based, calcein-AM fluorescence, 48 h, PK04 Diversity Set, profiling panel (AID 1166); conditions: RPMI8226 myeloma viability, higher = more signal;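 further: cells grown under basal conditions without added stimulus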
[6] = JC-1 mitochondrial signal, unstimulated HepG2 cells – cell-based, JC-1 fluorescence, 24 h, 100 nL compound, profiling panel (AID 1167); conditions: HepG2 mitochondrial potential, higher = more signal
[7] = JC-1 mitochondrial signal, unstimulated adipocytes – cell-based, JC-1 fluorescence, 3T3-L1 adipocytes, 24 h, 100 nL compound, profiling panel (AID 1168); conditions: JC-1 mitochondrial fluorescence, higher = more signal, called active from +8 up or from −8 down
[8] = JC-1 mitochondrial signal, unstimulated myeloma cells – cell-based, JC-1 fluorescence, RPMI8226, 24 h, 100 nL compound, profiling panel (AID 1169); conditions: JC-1 mitochondrial potential fluorescence, higher = more signal
[9] = JC-1 mitochondrial signal, unstimulated MM1S myeloma – cell-based, JC-1 fluorescence, 24 h, 100 nL compound, profiling panel (AID 1170); conditions: MM1S mitochondrial potential, higher = more signal
[10] = resazurin metabolic signal in A549 cells – cell-based, resazurin fluorescence, 24 h, PK04 Diversity Set, profiling panel (AID 1171); conditions: A549 viability, higher = more signal, called active from +8 up or from −8 down
Further: test concentration not given here.

SMILES: COc1cc(CO)ccc1OC(C)=O
- z-score [1]: 0.653
- z-score [2]: 0.584
- z-score [3]: 1.04
- z-score [4]: 1.12
- z-score [5]: 1.19
- z-score [6]: 0.302
- z-score [7]: 0.791 (inactive)
- z-score [8]: 0.41
- z-score [9]: 0.433
- z-score [10]: -1.08 (inactive)

SMILES: COCCOC(=O)N1C(=O)[C@@]2(c3cc(C#CCNC(N)=O)ccc31)[C@H](C(=O)N1CCc3cc(OC)c(OC)cc3C1)[C@H]1C(=O)O[C@H](c3ccccc3)[C@H](c3ccccc3)N1[C@@H]2c1ccc(OCCO)cc1
- z-score [1]: -0.21
- z-score [2]: 0.743
- z-score [3]: -0.0192
- z-score [4]: 0.128
- z-score [5]: 0.115
- z-score [6]: -0.691
- z-score [7]: 1.66 (inactive)
- z-score [8]: -0.468
- z-score [9]: -0.864
- z-score [10]: 0.0245 (inactive)

SMILES: COc1ccc(NN2C(C(O)c3ccc(OC)c(OCc4ccccc4)c3)C=CC3C(=O)N(C4CCCCC4)C(=O)C32)cc1 (stereo not given)
- z-score [1]: 0.412
- z-score [2]: -0.714
- z-score [3]: 0.337
- z-score [4]: -0.257
- z-score [5]: 0.0417
- z-score [6]: 0.348
- z-score [7]: 0.353 (inactive)
- z-score [8]: 0.0161
- z-score [9]: -1.33
- z-score [10]: 0.817 (inactive)

SMILES: CC(C)NC(=O)[C@@H]1c2ccccc2C(=O)N(Cc2ccccc2Cl)[C@H]1c1ccc(CO)cc1
- z-score [1]: 1.97
- z-score [2]: 0.84
- z-score [3]: 1.23
- z-score [4]: 0.0027
- z-score [5]: 0.665
- z-score [6]: 2.42
- z-score [7]: -0.466 (inactive)
- z-score [8]: -0.195
- z-score [9]: -0.615
- z-score [10]: 1.46 (inactive)

SMILES: COc1ccc([Si](C)(C)[C@@H]2[C@@H](CC(=O)N3CCC[C@H]3CO)O[C@]3(C(=O)N(C)c4c(Br)cc(C)cc43)[C@H]2C)cc1
- z-score [1]: 0.49
- z-score [2]: 0.406
- z-score [3]: 1.03
- z-score [4]: -0.929
- z-score [5]: -1.04
- z-score [6]: 1.02
- z-score [7]: 0.0349 (inactive)
- z-score [8]: -0.489
- z-score [9]: -0.0745
- z-score [10]: 0.206 (inactive)

SMILES: COC(=O)[C@@]1(Cc2ccccc2)[C@H]2c3cc(C(=O)N4CCCC4)n(C)c3C[C@H]2CN1C(=O)c1ccccc1
- z-score [1]: -1.14
- z-score [2]: 0.167
- z-score [3]: -1.24
- z-score [4]: 0.143
- z-score [5]: -0.284
- z-score [6]: 0.533
- z-score [7]: -0.469 (inactive)
- z-score [8]: -0.0143
- z-score [9]: -0.827
- z-score [10]: -0.526 (inactive)

SMILES: CC(=CC1CCCCC1)[C@@H](NC(=O)c1ccc(C(F)(F)F)cc1)c1ccc(-c2ccccc2)cc1
- z-score [1]: -0.165
- z-score [2]: -0.791
- z-score [3]: -0.839
- z-score [4]: -1.5
- z-score [5]: -2.06
- z-score [6]: -2.33
- z-score [7]: -1.09 (inactive)
- z-score [8]: -0.515
- z-score [9]: -0.693
- z-score [10]: 0.334 (inactive)

SMILES: COCCOC(=O)N1C(=O)[C@@]2(c3cc(C#CC4(O)CCCCCC4)ccc31)[C@H](C(=O)N1CCCCCCC1)[C@H]1C(=O)O[C@H](c3ccccc3)[C@H](c3ccccc3)N1[C@@H]2c1ccccc1OCCO
- z-score [1]: 0.424
- z-score [2]: 1.64
- z-score [3]: 0.504
- z-score [4]: -0.658
- z-score [5]: -1.87
- z-score [6]: -0.679
- z-score [7]: 0.656 (inactive)
- z-score [8]: -0.658
- z-score [9]: -0.987
- z-score [10]: -1.1 (inactive)

SMILES: C=CC[C@@]1(C(=O)N2CCOCC2)N=C(c2ccc(OCCCO)cc2)O[C@@H]1c1ccccc1N=[N+]=[N-]
- z-score [1]: -0.168
- z-score [2]: 1.02
- z-score [3]: 0.249
- z-score [4]: -0.791
- z-score [5]: -1.96
- z-score [6]: 1.38
- z-score [7]: 1.57 (inactive)
- z-score [8]: -0.97
- z-score [9]: -1.71
- z-score [10]: -0.915 (inactive)

SMILES: O=C1C[C@@](C(=O)NC2CC2)(c2ccc([N+](=O)[O-])cc2)[C@@H](c2ccc(CO)cc2)N1CC12CC3CC(CC(C3)C1)C2
- z-score [1]: -1.14
- z-score [2]: 0.781
- z-score [3]: -1.94
- z-score [4]: -2.07
- z-score [5]: -3.09
- z-score [6]: -0.881
- z-score [7]: -0.199 (inactive)
- z-score [8]: -0.507
- z-score [9]: -0.214
- z-score [10]: -1.45 (inactive)

SMILES: COC(=O)c1ccc(C(O)C2C=CC3C(=O)N(c4ccccc4)C(=O)C3N2Nc2ccc(C#N)cc2)o1 (stereo not given)
- z-score [1]: 0.88
- z-score [2]: 0.0728
- z-score [3]: 2.04
- z-score [4]: -0.182
- z-score [5]: -1.52
- z-score [6]: 0.822
- z-score [7]: -0.559 (inactive)
- z-score [8]: 0.111
- z-score [9]: -0.849
- z-score [10]: 0.276 (inactive)

SMILES: C=C[C@H](C)[C@@H](O)c1ccc(O)c2ccccc12
- z-score [1]: -0.573
- z-score [2]: -0.69
- z-score [3]: -0.218
- z-score [4]: -2.57
- z-score [5]: -1.55
- z-score [6]: -1.98
- z-score [7]: -0.641 (inactive)
- z-score [8]: -0.94
- z-score [9]: -1.29
- z-score [10]: -0.292 (inactive)

SMILES: CN(C)CCCNC(=O)[C@@]1(Cc2ccccc2I)c2ccccc2C(=O)N(Cc2ccccc2C(F)(F)F)[C@H]1c1ccc(CO)cc1
- z-score [1]: -2.7
- z-score [2]: -0.469
- z-score [3]: -5.13
- z-score [4]: -3.8
- z-score [5]: -4.33
- z-score [6]: -1.04
- z-score [7]: 0.64 (inactive)
- z-score [8]: -0.98
- z-score [9]: -2.43
- z-score [10]: -5.93 (inactive)

SMILES: O=C(NCc1ccccc1)[C@]1(CCS(=O)(=O)c2ccccc2)N=C(c2ccc(OCCCO)cc2)O[C@@H]1c1ccccc1
- z-score [1]: -0.649
- z-score [2]: 0.0335
- z-score [3]: -0.708
- z-score [4]: -0.478
- z-score [5]: -0.651
- z-score [6]: 1.24
- z-score [7]: 0.499 (inactive)
- z-score [8]: -0.762
- z-score [9]: -1.75
- z-score [10]: -0.704 (inactive)

SMILES: COCCOC(=O)N1C(=O)[C@@]2(c3cc(C#CCCO)ccc31)[C@H](c1ccc(O)cc1)N1[C@H](c3ccccc3)[C@H](c3ccccc3)OC(=O)[C@H]1[C@@H]2C(N)=O
- z-score [1]: 0.111
- z-score [2]: -0.0323
- z-score [3]: 1.97
- z-score [4]: 0.189
- z-score [5]: -0.934
- z-score [6]: -0.958
- z-score [7]: -1.44 (inactive)
- z-score [8]: 0.057
- z-score [9]: -0.915
- z-score [10]: -0.322 (inactive)

SMILES: C=CCC(OC(C)=O)[C@@H]1[C@@H](N(Cc2cccc3ccccc23)C(=O)c2ccc(C)cc2)c2cc(OCCCO)ccc2N1C(=O)Cc1ccc(OC)cc1 (stereo not given in full)
- z-score [1]: 1.77
- z-score [2]: 1.14
- z-score [3]: 1.97
- z-score [4]: 0.621
- z-score [5]: 0.943
- z-score [6]: 1.77
- z-score [7]: 0.696 (inactive)
- z-score [8]: 0.594
- z-score [9]: -0.596
- z-score [10]: 0.69 (inactive)

SMILES: [N-]=[N+]=NCc1ccccc1[C@@H]1OC(c2ccc(OCCCO)cc2)=N[C@]1(Cc1ccccc1N=[N+]=[N-])C(=O)NCc1ccccc1
- z-score [1]: 0.103
- z-score [2]: 0.0085
- z-score [3]: -0.829
- z-score [4]: -0.466
- z-score [5]: 0.22
- z-score [6]: 1.47
- z-score [7]: -0.385 (inactive)
- z-score [8]: -0.749
- z-score [9]: -1.37
- z-score [10]: -0.234 (inactive)

SMILES: COc1ccc(C#Cc2ccc3c(c2)[C@]2(C(=O)N3)[C@H](c3ccc(O)cc3)N3[C@H](c4ccccc4)[C@H](c4ccccc4)OC(=O)[C@H]3[C@@H]2C(=O)N2CCCCCCC2)cc1
- z-score [1]: 0.334
- z-score [2]: 1.01
- z-score [3]: 0.629
- z-score [4]: -0.0384
- z-score [5]: -0.208
- z-score [6]: 0.269
- z-score [7]: 3.48 (inactive)
- z-score [8]: -0.538
- z-score [9]: 0.366
- z-score [10]: -0.531 (inactive)

SMILES: O=C1OCC=C[C@H]2OC34C=CCN(c5ccc6ccccc6c5)C(=O)[C@H]3N(CCCO)C(=O)[C@@H]4[C@@H]12 (stereo not given in full)
- z-score [1]: 0.501
- z-score [2]: 1.79
- z-score [3]: 0.0068
- z-score [4]: -0.608
- z-score [5]: -0.691
- z-score [6]: -0.448
- z-score [7]: -0.517 (inactive)
- z-score [8]: 0.0183
- z-score [9]: -0.46
- z-score [10]: -1.09 (inactive)

SMILES: CCOC(=O)C[C@H]1[C@H](OC(=O)c2ccc(C(=O)c3ccccc3)cc2)[C@@H](NC(=O)C2CCCCC2)c2cc(OCCCO)ccc2N1C(=O)c1ccccc1
- z-score [1]: -0.195
- z-score [2]: -0.589
- z-score [3]: 0.431
- z-score [4]: -1.21
- z-score [5]: -0.681
- z-score [6]: 1.4
- z-score [7]: -0.355 (inactive)
- z-score [8]: 0.0249
- z-score [9]: -0.0847
- z-score [10]: 0.352 (inactive)

SMILES: COc1ccc(CCNC(=O)[C@@]2(Sc3ccc(C)cc3)CC(=O)N(Cc3ccccc3Cl)[C@@H]2c2ccc(CO)cc2I)cc1
- z-score [1]: 0.507
- z-score [2]: -1.07
- z-score [3]: 0.334
- z-score [4]: -1.41
- z-score [5]: -1.54
- z-score [6]: 0.167
- z-score [7]: -0.0114 (inactive)
- z-score [8]: -0.474
- z-score [9]: -1.96
- z-score [10]: -0.478 (inactive)
